Molecules are shown by their SMILES. Hit rate of the full screen: of about 330,000 compounds, about 7,700 (2.3%) were called active. Not shown: some 26% with an inconclusive outcome. The sample as a whole holds a higher share of actives than the screen did. Unmarked numbers belong to inactive results. The call rests on the fitted dose curve; in most records, active means well fitted inhibition curve with a large enough effect; inconclusive means small, poorly fitted or top-dose-only effect, or effect the other way; inactive means flat fitted curve, though single readings scatter.
On the % scale 0 is the no-effect control and ±100 the full control effect; potency means the concentration at half of the fitted maximal effect.

This assay can be described thus: qHTS screen for small molecules that inhibit ELG1-dependent DNA repair in human embryonic kidney (HEK293T) cells expressing luciferase-tagged ELG1. Further: nearly all actives have a fitted effect of over 55% in size. To be noted: HEK293T ELG1-luciferase reporter, luminescence, 16 h, DNA damage induced by 5-fluorouridine; series mostly up to 46.1 µM; activity change, negative = inhibition: at the top concentration. A digest of the protocol: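 Overnight (16 hr) co-exposure of 2,000 cells/well to 5-fluorouridine and compound at 37 °C preceded detection. Luciferase was quantified via ONE-Glo luminescence; loss of signal denotes inhibition.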
For orientation: qHTS replaces the single test concentration by a dilution series.
Turning to `C=C(C)C(=O)Nc1cccc(C(C)=O)c1`, the “activity change, negative = inhibition” value was 3.33%.
For the compound `CCCc1nc2c([nH]1)C(c1cccnc1)C(C#N)=C(N)O2` (stereo not drawn), the “activity change, negative = inhibition” value was 2.12%.
For the compound `COc1ccc2nc3n(c(=O)c2c1)-c1cc(C)ccc1C(=O)NC3Cc1ccc(O)cc1` (stereo not drawn), the “activity change, negative = inhibition” value is -0.966%.
As for `COc1cccc(NC(=O)CN2CCN(CC(=O)Nc3ccccc3Cl)CC2)c1`, the “activity change, negative = inhibition” value is -15.9%.
Turning to `O=C(Nc1nnc(C2=COCCO2)o1)c1ccc([N+](=O)[O-])s1`, the “activity change, negative = inhibition” value is -9.08%.
Consider `O=C(CCCCCn1c(=S)[nH]c2cc3c(cc2c1=O)OCO3)N1CCN(c2ccc(F)cc2)CC1`, for which the “activity change, negative = inhibition” value is 2.97%.
As to `CC(C)(C)c1cc(C(=O)N/N=C/c2ccc([N+](=O)[O-])s2)n[nH]1`, the Potency was 5.17 µM (active).
For the compound `COc1ccc(-c2cc(C(F)(F)F)nc(SCC(=O)Nc3ccc4c(c3)OCO4)n2)cc1OC`, the “activity change, negative = inhibition” value is -18.9%.
With `Cc1ccc(NC(=O)COC(=O)C2CC2)cc1S(=O)(=O)N1CCOCC1`, the “activity change, negative = inhibition” value is 10.1%.
As for `COc1ccc(-c2c(C)cc3oc(=O)cc(-c4ccccc4)c3c2C)cc1F`, the “activity change, negative = inhibition” value was 19.1%.
`Cc1ccc(C(=O)NC23CC4CC(CC(C4)C2)C3)c(Cl)c1`: the “activity change, negative = inhibition” value is 27.6%.
On to `COc1ccc(OC)c(NC(=O)COC(=O)Cc2ccsc2)c1`, for which the “activity change, negative = inhibition” value is -0.0729%.
Consider `C=C(C)COc1ccc(-c2ncncc2-c2ccc(OC)cc2)c(O)c1`, for which the Potency is 16.4 µM (active).
With `COc1cccc(CNC(=O)CN2C(=O)NC(Cc3ccccc3)(c3ccccc3)C2=O)c1` (stereo not drawn), the “activity change, negative = inhibition” value is -5.01%.
With `COc1ccc(C(=O)Nc2ccccc2C(=O)NCc2ccco2)cc1`, the “activity change, negative = inhibition” value is -5.84%.
The same measure, in the same setting: the same measure for `CCOc1ccc(-n2c(SCC(=O)Nc3cc(C(=O)O)ccc3Cl)nc3ccccc3c2=O)cc1`: 8.71%; for `N#Cc1ccccc1S(=O)(=O)N1CCN(Cc2c(O)ccc3ccccc23)CC1`: -3.58%; for `COc1cc(/C=C2\SC(=O)NC2=O)ccc1OCc1ccc(Cl)nc1`: 13.8%.
Take `COc1ccc(C2=Nn3c(nnc3-c3ccccc3OC)SC2)cc1OC1CCCC1`: the Potency is 20.6 µM (active).
As for `O=S1(=O)CCOC[C@H](CC2CCCCC2)N1Cc1ccc(F)cc1`, the “activity change, negative = inhibition” value is 8.78%.
On to `O=C(CCNC(=O)c1ccccc1Cl)NN=Cc1ccco1`, for which the “activity change, negative = inhibition” value is 2.44%.
With `COc1ccc(-c2nn(-c3ccccc3)cc2C(=O)Nc2nc(CC(C)=O)ns2)cc1`, the “activity change, negative = inhibition” value is -25.3%.
On to `Cc1nc2ccccc2c(=O)n1Cc1ccc([N+](=O)[O-])cc1`, for which the “activity change, negative = inhibition” value was 3.4%.
Still for that read-out and setting: the same measure for `CCCn1c(C2CCCN2c2nc(-c3ccc(OC)cc3)cs2)nc2ccccc21` (stereo not drawn): -17.3%.
In the case of `O=C(CSc1ccc2nnc(-c3ccccc3)n2n1)N1CCCc2ccccc21`, the Potency was 25.9 µM (active).
Consider `COc1ccc(C(=O)NCC(=O)N/N=C/c2ccc([N+](=O)[O-])s2)cc1OC`, for which the Potency is 8.2 µM (active).
Turning to `O=C(O)CCCn1c(=O)c2cccn2c2ccc(F)cc21`, the “activity change, negative = inhibition” value was 13.5%.
Turning to `CC(C)CCn1c(=O)c2c(nc3n2CCCN3Cc2ccccc2)n(C)c1=O`, the “activity change, negative = inhibition” value is -15.5%.
Take `COc1ccc(NC(=O)CSc2nnc(-c3cccs3)n2Cc2ccco2)cc1OC`: the Potency was 20.6 µM (active).
Take `Cc1cccc(-c2nc(Nc3ccc(O)cc3)c3ccccc3n2)c1`: the Potency is 20.6 µM (active).
For the compound `COc1cc(C(=O)NCC(=O)N2CC=C(c3ccccc3)CC2)cc(OC)c1OC`, the “activity change, negative = inhibition” value is 0%.
For `Cc1ccc(C)c(-c2nnc(NC(=O)CS(=O)(=O)c3ccccc3)o2)c1`, the “activity change, negative = inhibition” value was -2.86%.
Regarding `Cc1cc(NC(=O)C(C)SCC(=O)Nc2ccccc2N2CCCCC2)no1` (stereo not drawn), the “activity change, negative = inhibition” value was -18.5%.
Take `O=C(NC1CCCC1)C(c1ccco1)N(C(=O)c1ccco1)c1ccc(F)cc1` (stereo not drawn): the “activity change, negative = inhibition” value is -2.68%.
With `COc1ccc(C)cc1NC(=O)CN(C)S(=O)(=O)c1ccc2c(c1)n(C)c(=O)c(=O)n2C`, the “activity change, negative = inhibition” value was 7.65%.
Still for that read-out and setting: the same measure for `COc1ccc(C)cc1NC(=O)CSc1cccc[n+]1[O-]`: 0%.
As for `CCN1CCN(C2CCCCC2NS(=O)(=O)c2ccc(Cl)cc2)CC1` (stereo not drawn), the “activity change, negative = inhibition” value was 10.8%.
Same read-out and setting: to `CC(=O)N1c2ccc(S(=O)(=O)N3CCC(C(=O)NC4CCCC(C)C4C)CC3)cc2CC1C` (stereo not drawn) belongs 0%.
Regarding `COc1ccc(Cl)cc1NC(=O)CN(C)CC(=O)Nc1ccc2c(c1)OCO2`, the “activity change, negative = inhibition” value was -25.5%.
Turning to `Cc1cc(C)c(-c2csc(NC(=O)CCCc3nc4ccccc4c(=O)[nH]3)n2)c(C)c1`, the Potency was 5.17 µM (active).
As for `CC[C@]12c3[nH]c4ccc(Cl)cc4c3CCN1C(=O)[C@@H](CC(=O)NCCCOC)C[C@@H]2C(=O)N1CCN(C(=O)C2CC2)CC1`, the “activity change, negative = inhibition” value was -3.04%.
Still for that read-out and setting: to `CCN(CC(=O)Nc1cc(Cl)ccc1C)C(=O)Cn1c(=O)cnc2ccccc21` belongs -0.672%.
As for `COc1cc(OC)nc(S(C)(=O)=O)n1`, the “activity change, negative = inhibition” value is -6.22%.
In the case of `O=C(CCCN1C(=O)c2cccc3cccc(c23)C1=O)N1CCN(Cc2ccc3c(c2)OCO3)CC1`, the Potency was 2.31 µM (active).
On the same count and under the same terms, the same measure for `COc1ccccc1CNS(=O)(=O)c1cc(C(=O)NCc2ccccn2)c(Cl)cc1Cl`: “inactive”; for `O=C(c1ccc(Cl)c(S(=O)(=O)N2CCCCCC2)c1)N1CCN(c2ccc(O)cc2)CC1`: 20.6 µM (active).
As to `CCCCN(C(=O)C1CCC1)c1c(N)n(Cc2ccccc2)c(=O)[nH]c1=O`, the “activity change, negative = inhibition” value was 9.17%.
With `CN(CC(=O)Nc1ccc(OC(F)F)cc1)S(=O)(=O)/C=C/c1ccccc1`, the “activity change, negative = inhibition” value was -12.2%.

The record behind these values is PubChem BioAssay AID504467 (National Center for Advancing Translational Sciences (NCATS), 2011).
